# Measurements from PubChem BioAssay (NCI).
# This is part of a sample that, as a whole, favours compounds with a hit. Of some 83,000 tested, about 20% had one in any assay.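 Interpretation: 100, growth as untreated; towards 0, rising growth inhibition; 0, no net growth; 0 to -100, cell death. Compounds scoring below 10 were considered active.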 Values without a mark were called inactive. Calls of active or inactive are those of the source.
# Experiments:
# Assay in all cases: NCI-60 one-dose screen, 48 h (100 = growth as untreated, 0 = no growth, -100 = all killed)
# Details in all cases: 10 µM unless noted
# OVCAR-8 ovarian = test system: OVCAR-8 ovarian
# OVCAR-5 ovarian = test system: OVCAR-5 ovarian
# OVCAR-4 ovarian = test system: OVCAR-4 ovarian
# SK-OV-3 ovarian = test system: SK-OV-3 ovarian
# IGROV1 ovarian = test system: IGROV1 ovarian
# OVCAR-3 ovarian = test system: OVCAR-3 ovarian
# HS 578T breast = test system: HS 578T breast
# NCI/ADR-RES ovarian = test system: NCI/ADR-RES ovarian
# T-47D breast = test system: T-47D breast
# MDA-MB-435 melanoma = test system: MDA-MB-435 melanoma
# SW-620 colon = test system: SW-620 colon
# MCF7 breast = test system: MCF7 breast
# HCT-116 colon = test system: HCT-116 colon
# HCC-2998 colon = test system: HCC-2998 colon
# KM12 colon = test system: KM12 colon
# RPMI-8226 leukemia = test system: RPMI-8226 leukemia
# BT-549 breast = test system: BT-549 breast
Compound,growth (OVCAR-8 ovarian),growth (OVCAR-5 ovarian),growth (OVCAR-4 ovarian) [%],growth (SK-OV-3 ovarian),growth (IGROV1 ovarian),growth (OVCAR-3 ovarian),growth (HS 578T breast),growth (NCI/ADR-RES ovarian),growth (T-47D breast),growth (MDA-MB-435 melanoma),growth (SW-620 colon),growth (MCF7 breast),growth (HCT-116 colon),growth (HCC-2998 colon),growth (KM12 colon) [%],growth (RPMI-8226 leukemia) [%],growth (BT-549 breast) [%]
Cn1c2ccccc2c2nnc(NCCCCO)nc21,100%,86.5%,94.6,86.5%,57.8%,88.6%,81.6%,94.3%,76.5%,110%,93%,59.2%,90.1%,98%,94.8,–,–
COc1nc2ccccc2s1,96.3%,93.1%,118,89.5%,–,110%,91%,99.2%,99.2%,105%,93%,87.8%,103%,–,102,91.6,90.6
Cc1cc(NC(=O)c2ccccc2)c(Cl)cc1N,95.9%,103%,97.5,107%,33.3%,119%,109%,102%,98%,97.4%,106%,84.9%,103%,102%,–,–,–
CCOC(=O)c1cc(C)[nH]c(=O)c1C#N,108%,105%,107,95.4%,118%,105%,107%,109%,107%,86%,–,104%,99.9%,–,–,–,92.9
N#C/C(=C\c1ccc(C#N)cc1)C(=O)c1ccccc1,101%,104%,98.7,109%,–,105%,116%,98.7%,65.4%,107%,109%,97.5%,97.8%,104%,107,–,112
CCC(=O)C1C(=O)c2ccccc2C1=O,99.8%,103%,102,116%,–,104%,135%,106%,113%,104%,113%,105%,107%,106%,105,115,103
CCOP(=O)(NC(c1ccccc1)c1ccccc1)OCC,98.1%,108%,–,107%,92.2%,112%,107%,104%,90.4%,110%,103%,92.7%,93.8%,110%,–,104,105
CCCCCCCCCCCCSC1=C(Cl)C(=O)C(OC)=C(OC)C1=O,28.7%,80%,38.8,79.9%,5.92% (active),38.8%,67.3%,34.9%,14.1%,25.9%,27.5%,6.48% (active),16%,4.65% (active),24.4,–,–
CN(C)c1ccc2c(N(C)C)cc(N(C)C)nc2c1,78.3%,102%,72.1,87.5%,103%,93.6%,100%,77%,56%,80.2%,51.6%,13.9%,48.1%,118%,78.3,–,–
CCOC(=O)CNC(=O)Sc1ccc(C(C)(C)C)cc1,94%,123%,89.7,116%,74.9%,104%,99.2%,102%,88.4%,88.3%,108%,–,98.6%,110%,102,–,–
Cc1ccc2nc(N)nnc2c1,112%,102%,108,93.7%,–,92.7%,93.3%,96%,108%,106%,95.1%,–,108%,103%,103,95.4,–
NC(=S)c1c(N)n(C2OC(CO)C(O)C2O)c2ncnc(N)c12 (stereo not drawn),-10.3% (active),3.64% (active),14.5,5.93% (active),-61.2% (active),-54.1% (active),-20.1% (active),-1.77% (active),-48.2% (active),-46.6% (active),-18.3% (active),-11.6% (active),5.32% (active),3.23% (active),–,–,–
O=C1C=C[C@H](O)[C@@]2(CO)O[C@@H]12,78.2%,126%,–,115%,27.6%,55%,100%,86.3%,94.2%,–,13.9%,–,19.9%,104%,98.4,–,–
COc1ccc(Br)c2c1C(=O)CC2,106%,97.8%,107,112%,–,103%,140%,110%,133%,116%,123%,107%,108%,113%,117,112,–
NNC(=O)N/N=C1\C(=O)N(c2nccs2)C(=O)C(=O)C1c1nc2ccccc2s1 (stereo not drawn),95%,102%,105,103%,93.2%,102%,96.2%,103%,77.1%,109%,–,98.5%,88.7%,93.2%,100,–,99.1
c1ccc(Nc2ccccn2)nc1,100%,102%,100,–,114%,108%,113%,112%,84.6%,104%,108%,84.9%,99.8%,–,116,71.2,108
CN(C)Cc1ccccn1,101%,102%,106,112%,102%,117%,114%,103%,102%,–,103%,97%,99.8%,119%,111,–,101
C[C@H](CCC[C@H](C)OS(=O)(=O)c1ccccc1)OS(=O)(=O)c1ccccc1,101%,115%,–,101%,73%,109%,105%,116%,100%,108%,–,101%,95.1%,120%,107,121,125
Cc1cc(CC(=O)NCCO)n(CCO)c(=O)c1,103%,106%,108,104%,108%,106%,101%,106%,84.1%,–,–,102%,97.5%,103%,107,–,111
NC(=S)N/N=C/c1ccc(OC(=O)COc2ccccc2)cn1,29.6%,120%,69.1,90.4%,54.6%,60.2%,116%,26.8%,41.5%,60.2%,49%,22.9%,39.3%,31%,62.4,–,40.9
CCNC(=O)OCCc1c2ccccc2nc2ccccc12,98%,111%,98.1,109%,–,109%,90.2%,119%,109%,118%,101%,89.6%,94.1%,110%,114,–,111
Cc1ccc(N2C(=O)c3cccc4c(N)c(S(=O)(=O)O)cc(c34)C2=O)cc1,107%,84.7%,117,106%,35.6%,121%,106%,103%,112%,115%,109%,110%,102%,104%,99.3,–,131
